Among the data in PubChem BioAssay AID2401 (Southern Research Specialized Biocontainment Screening …, 2010) are outcome values, retold here.

Structures are written as SMILES. Screen size: about 2,200 compounds; about 530 (24%) were called active.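 How the source made its calls: active means inhibition above a set limit at one or more concentrations of the dose series; inactive means inhibition under that limit at every dose.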 These entries were drawn from the full list. Entries that show only a call come without a potency. Potency and affinity values are given separately.

A short description of this experiment: S. Typhimurium nonspecific reporter signal inhibition – Salmonella Typhimurium, GFP fluorescence, counter-screen for PhoP regulon inhibitor project, dose response (AID 2401).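 Further: S. typhimurium with Mg-insensitive nmpC-GFP reporter grown at 10 µM Mg2+; drop in reporter fluorescence reflects general culture growth inhibition.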 The conditions noted are these: 4 h; series mostly up to 150 µM. (In general: A counterscreen serves to expose hits that act by an unwanted route or on another target.)
Regarding `O=C(c1ccco1)c1cn(CC(=O)N2CCCc3ccccc32)c2ccccc12`, the outcome was inactive.

Consider `Cc1ccc([N+](=O)[O-])cc1NC(=O)CN(C(=O)c1ccc(Cl)cc1)C1CCCCC1`, for which the compound was called inactive.

As to `O=C(/C=C/c1ccccc1)N/C(=C/c1ccccc1)C(=O)N1CCOCC1`, the compound was called inactive.

On to `COc1cc(OC)cc(C(=O)N[C@H](C(=O)OCC(=O)Nc2ccc(C(N)=O)cc2)C(C)C)c1`, for which the call was inactive.

In the case of `O=C(N/N=C/c1ccc(O)cc1O)C(=O)N/N=C/c1ccc(O)cc1O`, the compound was called inactive.

`CC1C(=O)NN=C1C(=O)N/N=C\c1ccc(O)cc1O` (centres undefined): the call was inactive.

In the case of `CC(CN1CCOCC1)C(=O)c1ccccc1` (centres undefined), the call was inactive.

`O=C(NCCN1CCOCC1)c1ccc2ccccc2c1`: the result was inactive.

`Cc1ccc(-c2n[nH]c(=S)n2/N=C/c2cc3c(cc2[N+](=O)[O-])OCO3)cc1`: the compound was called inactive.

Take `O=Cc1cccn1Cc1ccccc1[N+](=O)[O-]`: the compound was classed as inactive.

For `CCCn1c(/N=C/c2ccc3c(c2)OCO3)nc2ccccc21`, the outcome was inactive.

On to `C(=N\N1CCN(Cc2ccccc2)CC1)/c1cccnc1`, for which the call was inactive.

Consider `COC(=O)c1sccc1N/N=C(\C)c1ccc(F)c(Cl)c1`, for which the call was inactive.

In the case of `Cc1cccc2nc(CSc3nc4ccccc4o3)cn12`, the compound was called inactive.

For the compound `Nc1nc(Nc2ccc(Cl)cc2)n[nH]1`, the outcome was inactive.

`Cn1c(SCC(=O)NC(=O)c2cccc([N+](=O)[O-])c2)nnc1-c1ccc(F)cc1`: the outcome was inactive.

Regarding `O=C(NNc1c2ccccc2nc2ccccc12)c1ccccc1O`, the call was inactive.

In the case of `Cc1cc(C)c(NC(=S)NC(=O)c2ccc(-c3ccccc3)cc2)c(C)c1`, the outcome was inactive.

`O=C(CSc1nnc(-c2cccnc2)o1)OC1CCCCC1`: the outcome was inactive.

As to `CCC(C)C(NC(=O)OCc1ccccc1)C(=O)OCN1C(=O)c2ccccc2C1=O` (centres undefined), the result was inactive.

Take `Cc1cc(C2=NNC(=NC3CC3)SC2)c(C)n1-c1ccccc1`: the outcome was inactive.

On to `CCn1c(CNC(=O)COc2ccc(C(C)C)cc2)nnc1SCC(=O)Nc1ccccc1`, for which the result was inactive.

Regarding `Clc1ccc(CNc2ccc(CNc3ncn[nH]3)cc2)cc1`, the compound was classed as inactive.

For `Cc1cc(C(=O)N2CCN(C/C=C/c3ccccc3)CC2)no1`, the result was inactive.

Consider `N#CC1(C#N)COC23CCCCC2C1(C#N)C(=N)O3` (centres undefined), for which the compound was classed as inactive.

For the compound `CCCc1nn(C)c2c1C(c1cccnc1)C(C#N)=C(N)O2` (centres undefined), the outcome was inactive.

As to `CCSc1nnc(NC(=O)Cc2cccc(OC)c2)s1`, the compound was classed as inactive.

Turning to `O=C(COC(=O)c1n[nH]c2ccccc12)NC(=O)NC12CC3CC(CC(C3)C1)C2`, the compound was classed as inactive.

As for `C#CCOc1c(Cl)cc(/C=N/O)cc1OC`, the compound was called inactive.

Regarding `Cc1ccc(N(CC(=O)N/N=C/c2ccco2)S(=O)(=O)c2ccccc2)cc1`, the outcome was inactive.

For `O=C(Nc1cccnc1)c1cc(F)cc(F)c1`, the result was inactive.

Consider `Cc1[nH]c2ccccc2c1C1=NNC(=Nc2ccc(F)cc2)SC1`, for which the result was inactive.

Consider `O=C(CCC(=O)c1cccs1)OCC(=O)N1CCN(S(=O)(=O)c2ccccc2)CC1`, for which the outcome was inactive.

Consider `CCOC(=O)CCC(NC(=O)c1ccc(NCN2C(=O)CCC2=O)cc1)C(=O)OCC` (centres undefined), for which the outcome was inactive.

For `Cc1ccc(S(=O)(=O)NCc2ccc(C(=O)N3CCN(c4ccccn4)CC3)cc2)cc1`, the compound was classed as inactive.

Regarding `COCCNCCOc1ccccc1-c1ccccc1`, the outcome was inactive.

Turning to `O=C(NCc1ccco1)c1cccc(Nc2nc3ccc(Br)cc3[nH]2)c1`, the call was inactive.

As for `Cc1ccc(C)c(-c2nc3ccc(N)cc3[nH]2)c1`, the result was inactive.

Consider `Nc1cc(N)cc(-c2nc3ccccc3[nH]2)c1`, for which the compound was called inactive.

For `O=C(OCC1O[C@@H](OC(=O)c2cc(O)c(O)c(O)c2)[C@@H](OC(=O)c2cc(O)c(O)c(O)c2)[C@@H](OC(=O)c2cc(O)c(O)c(O)c2)[C@@H]1OC(=O)c1cc(O)c(O)c(O)c1)c1cc(O)c(O)c(O)c1` (some centres undefined), the outcome was inactive.

Turning to `Cc1nn(C)c(C)c1S(=O)(=O)N1CCC(C(=O)NC2CCCCC2)CC1`, the compound was classed as inactive.

On to `Oc1[nH]c(=S)sc1/C=C1\C(c2ccccc2)=Nc2ccccc21`, for which the call was inactive.

As to `C#CCn1c(=NC(=O)c2cc(Cl)sc2Cl)sc2cc(S(N)(=O)=O)ccc21`, the outcome was inactive.

Take `O=C(O)C1(P(=O)(c2ccccc2)c2ccccc2)CCC1`: the compound was called inactive.

For the compound `Cc1cc(C)c2c(=O)[nH]c(SCC(=O)Nc3ccc(N(C)C)cc3)nc2n1`, the compound was called inactive.

Regarding `CC(C)c1ccc(O)c(NC(=O)c2cncc(Br)c2)c1`, the call was inactive.

As to `Cc1cc2nn(-c3ccccc3)nc2cc1NC(=O)c1cccs1`, the result was inactive.

As for `Cc1ccc(/C=C2\SC(=S)N(Cc3ccccc3)C2=O)o1`, the result was inactive.

As to `O=C(Nc1ccsc1C(=O)NC1CCCCC1)c1ccccc1`, the call was inactive.

Take `CCOC(=O)c1c(NC(=O)COc2ncnc3ccccc23)sc(C)c1CC`: the call was inactive.

Regarding `CCOC(=O)CCCc1c[nH]c2ccccc12`, the call was inactive.

Consider `O=C(c1ccccc1)c1coc2ccc(O)c(Cl)c12`, for which the compound was classed as inactive.

As for `CCCCN(C)C(=O)c1cn(C)c2ccc(S(=O)(=O)N(C)C)cc2c1=O`, the result was inactive.

Regarding `Cc1nc(CC(=O)c2ccc(O)cc2O)cs1`, the call was inactive.

Regarding `COC(=O)c1sccc1NC(=O)c1cccnc1`, the compound was classed as inactive.

`O=C(CSc1ccc(Cl)cc1)Nc1ccccc1N1CCN(C(=O)c2ccc(Cl)cc2)CC1`: the compound was called inactive.

For the compound `COc1ccc(-c2csc(Nc3cccnc3)n2)cc1`, the compound was called inactive.

On to `CC(=O)NC12CC3CC(C1)CC(C(=O)OCC(=O)c1ccc4c(c1)OCCO4)(C3)C2`, for which the call was inactive.

As to `COc1ccc(CC(=O)n2nc(-c3ccccc3)nc2NCc2ccco2)cc1`, the call was inactive.

On to `CC(C)(C)c1ccc(C2CC2C(=O)N/N=C\c2cc3ccccc3nc2Cl)cc1` (centres undefined), for which the outcome was inactive.

`COc1ccc2c(c1)nc(N)n2Cc1ccccc1`: the compound was classed as inactive.

In the case of `CCCCn1c(N)nc2ccccc21`, the outcome was inactive.

Turning to `CCCn1c(N)nc2ccccc21`, the outcome was inactive.

As for `CSc1nc2ccccc2n1Cc1cccc(F)c1`, the outcome was inactive.

Take `CCOC(=O)c1[nH]c2ccccc2c1NC(=O)NC1CCCCC1`: the call was inactive.

With `O=C(OCC#CCSc1nnc(-c2cccc3ccccc23)o1)c1ccco1`, the compound was called inactive.

As for `Cc1ccc2nc(C(F)OC(F)(F)F)[nH]c2c1` (centres undefined), the compound was classed as inactive.

As to `O=C(CC1SC(=NCc2ccccc2)NC1=O)Nc1ccccc1` (centres undefined), the call was inactive.

Turning to `COc1ccc(NC(=O)c2ccc(OC)cc2)cc1`, the call was inactive.

`COc1ccc(OCCn2cc(/C=N/NC(=O)c3ccncc3)c3ccccc32)cc1`: the compound was called inactive.

For `COc1ccc2ccccc2c1/C=N/NC(=O)c1sc(N)c(C#N)c1C`, the result was inactive.

For the compound `CC(=O)n1cc(/C=N/NC(=O)c2sc(C)nc2C)c2ccccc21`, the result was inactive.

Turning to `CC(=O)c1c(C)nc(-c2ccc(Cl)cc2)nc1N=CN(C)C`, the outcome was inactive.

With `O=C1CN(C(=O)COC(=O)CCC(=O)c2ccc3c(c2)OCCO3)c2ccccc2N1`, the outcome was inactive.

As to `Cc1cccc(-n2c(N)cc(=O)[nH]c2=S)c1C`, the result was inactive.

With `OCCN(CCO)CC(O)Cn1c2ccccc2c2ccccc21` (centres undefined), the result was inactive.

With `Oc1cccc2ccc[n+](CC(O)Cn3c4ccccc4c4ccccc43)c12` (centres undefined), the compound was classed as inactive.

`Cc1cc(C)c(C#N)c(SCc2cn3ccccc3n2)n1`: the outcome was inactive.

On to `CCCCNC(=O)Oc1cccc(N2CCCC2=O)c1`, for which the compound was called inactive.

Regarding `COc1ccc(Cl)cc1C(=O)CSc1nc(N)cc(N)n1`, the compound was classed as inactive.

For `COc1ccccc1N1CCN(C/C(O)=C(\C#N)c2nc(-c3ccccc3)cs2)CC1`, the call was inactive.

In the case of `Cc1nc(-c2ccccc2)cc(=O)[nH]1`, the compound was classed as inactive.

Take `CC(CCc1ccccc1)NC(=O)c1ccccc1` (centres undefined): the compound was called inactive.

For the compound `Cn1c(NCc2ccccc2O)nc2ccccc21`, the outcome was inactive.

As for `COCC(=O)N=Nc1c(O)[nH]c2ccccc12`, the outcome was inactive.

For the compound `C/C(=N\NC(=S)Nc1ccc(F)cc1)c1ccc2c(c1)OCCO2`, the outcome was inactive.

For `Nc1nonc1-n1nnc(C(=O)N/N=C/c2ccc(Br)cc2)c1CSC1=NCCS1`, the compound was classed as inactive.

As to `COc1cccc(C=NCCNC(=O)c2nonc2N)c1O`, the compound was classed as inactive.

In the case of `Nc1nonc1C(=O)NCCN=Cc1cc(Cc2ccccc2)cc(Br)c1O`, the compound was classed as inactive.

On to `COC(=O)Cc1c(C)nc2nc(NCc3ccc(Cl)cc3)[nH]n2c1=O`, for which the compound was classed as inactive.

Consider `CC(C)CNC(=S)NC1CCCC1`, for which the compound was called inactive.

For `O=C(OCC(=O)c1ccccc1Cl)c1cnccn1`, the result was inactive.

For the compound `Cc1ccc(C(=O)C2COC(=O)C2)cc1` (centres undefined), the call was inactive.

With `COc1ccc(S(=O)(=O)N2CCN(C(=O)c3c(C)nn(-c4ccccc4)c3Cl)CC2)cc1`, the compound was called inactive.

Turning to `COc1ccccc1CC(=O)N1CCN(c2ccccn2)CC1`, the result was inactive.

For the compound `COc1ccc(-n2c(C)cc(C(=O)Cn3nc(C(=O)O)c4ccccc4c3=O)c2C)cc1`, the compound was classed as inactive.

`O=C(CN1CCCCC1)Nc1cccc2c1OCO2`: the result was inactive.

For the compound `COc1ccccc1NS(=O)(=O)c1cc(NC(=S)Nc2cc(C)cc(C)c2)ccc1Cl`, the compound was called inactive.

Consider `COCCCNc1ccnc2c(Cl)cccc12`, for which the outcome was inactive.

Take `COC(=O)c1ccc(Sc2ccccc2NS(=O)(=O)c2ccc(C)cc2)nc1`: the compound was called inactive.

For the compound `CN(CC(=O)NCc1cccc(F)c1)C(=O)c1ccco1`, the result was inactive.

For the compound `O=C(c1ccco1)N1CCN(c2ncnc3c2[nH]c2ccccc23)CC1`, the outcome was inactive.

On to `O=S(=O)(Nc1cc(Sc2cccc3cccnc23)c(O)c2ccccc12)c1ccc(F)cc1`, for which the call was inactive.

Turning to `CC(=O)Nc1cccc(-c2csc(Nc3cccc(C)n3)n2)c1`, the call was inactive.

Consider `Cc1ccc(-n2c(C)cc(C3=NNC(=NC4CC4)SC3)c2C)cc1C`, for which the call was inactive.

Take `COc1ccc(NC(=O)c2sccc2SCC#N)cc1`: the result was inactive.

With `CCOC(=O)CN1C(=O)C(C)(C)Oc2ccc(C(=O)Nc3ccccc3OC)cc21`, the compound was called inactive.

For the compound `C=CCSC1=Nc2sccc2C2=NC(=O)CN12`, the call was inactive.

With `Cc1ccn2cc(CSc3ccccc3N)nc2c1`, the compound was classed as inactive.

In the case of `COc1cccc(N=Cc2c[nH][nH]c2=O)c1`, the outcome was inactive.

In the case of `CO/N=C\CC(=O)Nc1ccc(F)cc1`, the outcome was inactive.

For the compound `COc1ccccc1N1CCN(C(=O)CSc2nc3ccccc3o2)CC1`, the result was inactive.

As to `CCC(C)NC(=O)c1ccccc1NC(=O)C(C)N(c1ccccc1)S(C)(=O)=O` (centres undefined), the result was inactive.

Turning to `FC(F)(F)COc1nc(OCC(F)(F)F)nc(N2CCN(c3ccccc3)CC2)n1`, the compound was called inactive.
